The structures appear in SMILES notation. The campaign covered roughly 16,000 compounds. About 2,600 (16%) were called active. Roughly 20% stayed inconclusive and do not appear here. This is one part of a sample in which actives are shown more often than they occur. Unmarked numbers belong to inactive results. Calls follow the shape of the dose curve; as a rule, active = well fitted curve in the direction sought with a large enough effect; inconclusive = small, poorly fitted or top-dose-only effect, or effect the other way; inactive = no such curve, though single readings can be large or run the other way.
% is scaled to controls: 0 for no effect and ±100 for the full control effect.

This test deals with Cytochrome P450 2D6 (Homo sapiens) (UniProt P10635). As to the kind of experiment: Cytochrome panel assay with activity outcomes. The settings on record: recombinant CYP, pro-luciferin dealkylation, luminescence, p450-cyp2d6; series mostly up to 57.1 µM; activity, negative = inhibition: at the top concentration.
Chain of Cytochrome P450 2D6 (Homo sapiens) (P10635 whole entry, looked up): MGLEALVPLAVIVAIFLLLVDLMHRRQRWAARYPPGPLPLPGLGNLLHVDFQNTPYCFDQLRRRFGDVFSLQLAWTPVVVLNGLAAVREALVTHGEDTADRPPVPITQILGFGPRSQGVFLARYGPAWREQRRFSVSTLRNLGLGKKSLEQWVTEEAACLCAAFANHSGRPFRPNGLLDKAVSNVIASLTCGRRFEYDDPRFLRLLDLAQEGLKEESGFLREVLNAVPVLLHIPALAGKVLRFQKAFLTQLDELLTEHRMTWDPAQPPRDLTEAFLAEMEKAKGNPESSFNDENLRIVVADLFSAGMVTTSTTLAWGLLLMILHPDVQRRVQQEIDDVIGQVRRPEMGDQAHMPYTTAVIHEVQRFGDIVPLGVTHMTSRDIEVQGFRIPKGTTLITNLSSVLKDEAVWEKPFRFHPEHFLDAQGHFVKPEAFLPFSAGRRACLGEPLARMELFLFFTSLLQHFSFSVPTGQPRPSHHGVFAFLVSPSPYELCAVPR
For the molecule `CCOC(=O)c1cncn1[C@@H](C)c1ccccc1`, the “activity, negative = inhibition” value was -4.3% [at 25.6 µM].

By AC50 is commonly meant the concentration giving half of the maximal activity seen. In the case of `Cc1ccc(C2CC(=O)C(C=NCCN3CCN(C(=O)Cc4ccccc4)CC3)=C(O)C2)cc1` (configuration not stated), the AC50 result is “inactive”.

For the molecule `COc1ccc2c(c1)CCC1[C@@H]2CCC2(C)[C@@H](NCCCCCCN3C(=O)C=CC3=O)CC[C@@H]12` (some centres not stated), the AC50 was 10 µM (active).

Regarding `CS(=O)(=O)O[C@H]1CN2CCC1CC2`, the activity, negative = inhibition is 2.87% [at 11.4 µM].

With `O=C(c1ccco1)N1CCC[C@@]2(CCN(Cc3ccncc3)C2)C1`, the AC50 was 12.6 µM (active).

On to `CC[C@]1(OC(=O)CN)C(=O)OCc2c1cc1n(c2=O)Cc2cc3ccccc3nc2-1`, for which the activity, negative = inhibition was -0.998% [at 11.4 µM].

For `CNC(=O)Oc1ccc2c(c1)[C@@]1(C)CCN(C)[C@@H]1N2C`, the AC50 is 0.251 µM (active).

As to `O[Si@](CCCN1CCCCC1)(c1ccc(F)cc1)C1CCCCC1`, the AC50 is 0.501 µM (active).

Turning to `COc1cc(/C=N/NC(=O)CN2CC(c3ccccc3)CC2=O)ccc1OC(=O)N(C)C` (configuration not stated), the “activity, negative = inhibition” value was -1.46%.

`C[C@@]12CC(=O)[C@H]3[C@@H](CCC4=CC(=O)CC[C@]43C)[C@H]1CCC2=O`: the activity, negative = inhibition is 2.29% [at 25.6 µM].

With `CNCCc1ccc(O)c(O)c1`, the “activity, negative = inhibition” value is -2.02%.

For `CC(=O)c1ccc2c(c1)N(CCCN(C)C)c1ccccc1S2`, the AC50 is 2.51 µM (active).

On to `O=C1N[C@@]2(CN3CCC2CC3)C(=O)N1CN(Cc1ccccc1)c1ccccc1`, for which the activity, negative = inhibition is 2.51% [at 11.4 µM].

Take `CP(=O)(O)C1=CCNCC1`: the “activity, negative = inhibition” value was -1.3%.

On to `CN(C)CC/C=C1\c2ccccc2Sc2ccc(Cl)cc21`, for which the AC50 was 2.51 µM (active).

`OC(Cn1c2ccccc2c2ccccc21)C[n+]1ccccc1` (configuration not stated): the AC50 is 0.0126 µM (active).

As for `COc1ccc(C2NCc3ccc4c(c3-n3cccc32)OCO4)cc1OC` (configuration not stated), the AC50 is 0.398 µM (active).

Regarding `CC[C@H](C(=O)[C@H](C)[C@H](O)[C@H](C)CCc1ccc(C)c(O)c1C(=O)O)[C@H]1O[C@](CC)([C@@H]2CC[C@@](O)(CC)[C@H](C)O2)C[C@H]1C`, the AC50 result is “inactive”.

Take `CCCCn1c(O)c(C(CC)=NCc2ccc(F)cc2)c(=O)[nH]c1=O`: the “activity, negative = inhibition” value was -4.9%.

For `C[C@@]12CC[C@@H]3c4ccc(O)cc4C[C@H](CCCCCCCCCS(=O)CCCC(F)(F)C(F)(F)F)[C@H]3[C@@H]1CC[C@@H]2O` (some centres not stated), the “activity, negative = inhibition” value is -5.58%.

On to `NC[C@H](CC(=O)O)c1ccc(Cl)cc1`, for which the AC50 was 0.794 µM (active).

For `CCNC(=O)[C@@H]1O[C@@H](n2cnc3c(N)ncnc32)[C@H](O)[C@H]1O`, the “activity, negative = inhibition” value was 1.61%.

Turning to `C[C@H](N)Cc1c[nH]c2ccc(OCc3cccs3)cc12`, the AC50 is 0.794 µM (active).

For `CCCN1CCC[C@H](c2cccc(C#N)c2)C1`, the AC50 was 31.6 µM (active).

For `CN1CCC(c2c[nH]c3ccc(O)cc23)CC1`, the “activity, negative = inhibition” value is -0.301%.

For the molecule `O=c1cc(-c2ccc(O)c(O)c2)oc2cc(O)cc(O)c12`, the “activity, negative = inhibition” value was -1.91% [at 25.6 µM].

Consider `C[C@H]1CCCC=CC2C[C@H](O)C[C@@H]2[C@H](O)/C=C\C(=O)O1` (some centres not stated), for which the “activity, negative = inhibition” value was 9.19%.

Regarding `CC[C@@H](C)[C@H]1O[C@]2(CC[C@@H]1C)C[C@@H]1C[C@H](C/C=C(/C)[C@H](O[C@@H]3C[C@H](OC)[C@H](O[C@@H]4C[C@H](OC)[C@@H](O)[C@H](C)O4)[C@H](C)O3)[C@@H](C)/C=C\C=C3CO[C@@H]4[C@H](O)C(C)=C[C@@H](C(=O)O1)[C@]34O)O2` (tested in a mixture with another compound), the “activity, negative = inhibition” value was 5.21%.

With `CC(=O)[C@@H]1CC[C@@H]2[C@@H]3CCC4=CC(=O)CC[C@@]4(C)[C@H]3CC[C@]21C`, the “activity, negative = inhibition” value was -11.4% [at 25.6 µM].

As for `Oc1ccc2c3c1O[C@H]1c4c(c5ccccc5n4Cc4ccccc4)C[C@]4(O)[C@H](C2)N(CC2CC2)CC[C@@]314`, the “activity, negative = inhibition” value was -5.11%.

As to `CC(C)C[C@H](NP(=O)(O)O[C@@H]1O[C@@H](C)[C@@H](O)[C@@H](O)[C@H]1O)C(=O)N[C@@H](Cc1c[nH]c2ccccc12)C(=O)O`, the “activity, negative = inhibition” value is -2.19%.

As to `O=C(Nc1cccc(F)c1)N1CC2(CCN(C(=O)Oc3ccccc3)CC2)C1`, the “activity, negative = inhibition” value was -4.33%.

Regarding `CCOc1ccc(C2C(C#N)=C(N)Oc3c2c(=O)oc2ccccc32)cc1` (configuration not stated), the “activity, negative = inhibition” value is -8.83%.

Consider `CN1C2CCC1/C(=C\c1ccccc1)C(=O)/C2=C\c1ccccc1`, for which the AC50 was 0.158 µM (active).

Take `CN(C)C(=O)Oc1cc(OC(=O)N(C)C)cc([C@@H](O)CNC(C)(C)C)c1`: the half-maximal activity concentration (AC50) was 7.94 µM (active).

`CCN1C[C@]2(C)CC[C@H](OC)[C@@]34[C@@H]2[C@H](OC(C)=O)[C@]2(OCO[C@@]25C[C@@H](OC)[C@@H]2C[C@@]3(O)[C@H]5[C@@H]2OC)[C@H]14`: the “activity, negative = inhibition” value was -2.5% [at 25.6 µM].

Take `CC[C@H](C)C(=O)O[C@@H]1[C@H](O)[C@@H]2[C@H](CN3C[C@@H](C)CC[C@@H]3[C@@]2(C)O)[C@@H]2C[C@@]34O[C@@]5(O)[C@@H](OC(=O)[C@](C)(O)CC)CC[C@@]3(C)[C@H]5[C@H](OC(C)=O)[C@@H](OC(C)=O)[C@H]4[C@]12O`: the “activity, negative = inhibition” value is 9.64% [at 25.6 µM].

With `CCCc1cc2c(n1Cc1cccc(Cl)c1)C(C)C1CN(C(=O)c3ccccc3)C(C)(C(=O)OC)C21` (configuration not stated), the AC50 is 12.6 µM (active).

For the molecule `Cc1c(C(=O)c2ccc3ccccc3c2)c2cccc3c2n1[C@H](CN1CCOCC1)CO3`, the “activity, negative = inhibition” value was -4.76%.

For `Cn1c(O)c(C(c2ccccn2)c2c(O)n(C)c(=S)[nH]c2=O)c(=O)[nH]c1=S`, the “activity, negative = inhibition” value is 12.2%.

Take `O=C(Nc1cccc(F)c1)N1CCCC2(CCN(C(=O)Oc3ccccc3)CC2)C1`: the “activity, negative = inhibition” value was -12.6%.

Consider `CCOC(=O)[C@@H]1[C@@H]2c3ccccc3-c3ccccc3[C@H]2C[C@H]1O`, for which the “activity, negative = inhibition” value is -5.13% [at 11.4 µM].

For `CC(=O)Nc1ccccc1C(=O)OCC(=O)c1ccc2ccccc2c1`, the “activity, negative = inhibition” value was 29.5%.

For the molecule `O=[N+]([O-])c1ccc(N2CCNCC2)cc1NCC1CCCO1` (configuration not stated), the “activity, negative = inhibition” value is -5.92%.

Turning to `CC[C@@H](CO)NC(=O)[C@H]1C=C2c3cccc4c3c(cn4C)C[C@H]2N(C)C1`, the concentration at half-maximal activity (AC50) was 12.6 µM (active).

As to `COC(=O)[C@H]1C(=O)c2ccccc2O[C@@](C(=O)OC)(c2ccccc2)[C@@H]1c1ccccc1`, the activity, negative = inhibition is 11.5% [at 11.4 µM].

Turning to `CC(C)Oc1cc(-n2c(=S)[nH]c3ccccc3c2=O)c(Cl)cc1Cl`, the “activity, negative = inhibition” value is -18.2%.
